# Test results from PubChem BioAssay AID2029 (NMMLSC, 2009).
# Among all 320,000 compounds or so, about 210 (0.066%) were called active.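 Rule for the calls: active = GFP response relative to DMSO above a set limit, near the screen mean plus 3 SD (cut at about 150% in these data); inconclusive = Fewer than 70 cells measured for a yeast strain; inactive = the rest.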 The entries come from a sample that favours actives as a whole.
# Experiment: TOR pathway RTG branch CIT2 reporter changes – S. cerevisiae, GFP fusion, multiplex flow cytometry, MLPCN library, primary screen (AID 2029);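 note: ratio of well median GFP fluorescence to mean of DMSO wells on the plate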
# Settings: S. cerevisiae CIT2-GFP strain, 3 h, at 10 µM, stronger effect = higher value, 100 means same as DMSO wells
row,SMILES,GFP response vs DMSO
1,Cc1cccc(C)c1NC(=O)C(Cl)C(=O)c1ccccc1 (stereo not given),87.7% (inactive)
2,Cc1cc(C(=O)CC#N)c(C)n1-c1c(C)n(C)n(-c2ccccc2)c1=O,92.1% (inactive)
3,O=C(c1ccc(F)cc1)c1cn(Cc2ccc(F)cc2)c2cc3c(cc2c1=O)OCCO3,97% (inactive)
4,COCC(C)n1c(SCC(=O)NC2CCCCC2C)nc2ccccc2c1=O (stereo not given),101% (inactive)
5,CCn1c(=O)c([N+](=O)[O-])c(NCc2ccc3c(c2)OCO3)c2ccccc21,88.2% (inactive)
6,Nc1ccc(C(=O)OCC(=O)NC2CCS(=O)(=O)C2)cc1[N+](=O)[O-] (stereo not given),91.7% (inactive)
7,Cc1noc(NS(=O)(=O)c2ccc(N3CC(O)=C(c4ccccc4)C3=N)cc2)c1C,103% (inactive)
8,CCN1/C(=C/c2ccc3ccc(C)cc3[n+]2CC)Sc2ccccc21,337% [may fluoresce green] (active)
9,COc1ccc(CN2CC[C@H]3C=CC[C@@H](C(=O)N4CCOCC4)[C@H]3C2=O)cc1OC,99.2% (inactive)
10,CCSC1=NCCN1S(=O)(=O)c1ccc(F)cc1,151% (active)
11,COCCCNS(=O)(=O)c1cccc(S(=O)(=O)c2cccc(S(=O)(=O)NCCCOC)c2)c1,115% (inactive)
12,CCN(CC)S(=O)(=O)c1ccc(OC(C)C)c(N)c1,94.4% (inactive)
13,CC(=O)NC1C(Oc2ccc(C=O)cc2)OC(COC(C)=O)C(OC(C)=O)C1OC(C)=O (stereo not given),102% (inactive)
14,O=C(NCCCn1ccnc1)/C(=C\c1ccccc1F)NC(=O)c1ccccc1,93.1% (inactive)
15,CSCCC(NS(=O)(=O)c1ccc(C)cc1)C(=O)N1CCCC1 (stereo not given),90.1% (inactive)
16,CS(=O)(=O)N1CCN=C1SCc1ccc(F)cc1,102% (inactive)
17,CCCCC(=O)N(c1ccc(OC)cc1)C1C=CS(=O)(=O)C1 (stereo not given),108% (inactive)
18,O=C(O)CC(SCC(=O)Nc1ccc(Br)cc1)C(=O)O (stereo not given),101% (inactive)
19,CC1(C)CC(CNCCC(c2ccc(F)cc2)c2ccco2)CCO1 (stereo not given),109% (inactive)
20,Cc1ccc(NC(=O)CN(C)C(=O)COC(=O)C(C)(C)Oc2ccc(Cl)cc2)cc1,109% (inactive)
21,CC(OC(=O)CNC(=O)c1ccco1)C(=O)Nc1ccc(Cl)cn1 (stereo not given),98.1% (inactive)
22,COCCCNC(=O)[C@H]1N2C(=O)c3ccccc3C2SC1(C)C (stereo not given in full),112% (inactive)
23,CC1=C2C(=O)OC(c3ccoc3)C2(C)CCC1 (stereo not given),103% (inactive)
24,CCCCNC(=O)N(O)C1N(/N=C/c2ccc(N(C)C)cc2)C(=S)SC1(C)C (stereo not given),105% (inactive)
25,CN(C)CCN(C(=O)C1=COCCO1)c1nc2ccc(Cl)cc2s1,92.3% (inactive)

row,SMILES,GFP response vs DMSO
1,CCC(C)(C)NC(=O)CN(C(=O)CCC(=O)Nc1nccs1)c1ccc2c(c1)OCO2,109% (inactive)
2,CCOC(=O)CSc1nc(N2CCOCC2)c2c(c1C#N)CC(C(C)C)OC2 (stereo not given),104% (inactive)
3,O=C(NCC(F)(F)F)Nc1nnc(C(F)(F)F)s1,97.4% (inactive)
4,COc1cccc(-c2nc(CS(=O)(=O)CC(=O)NCCc3ccc(OC)c(OC)c3)c(C)o2)c1,102% (inactive)
5,O=C(COC(=O)c1ccc(O)cc1O)c1ccc2c(c1)OCCO2,95.1% (inactive)
6,O=C(Nc1ccc(-c2cscn2)cc1)C1CCCN(Cc2ccc(CO)o2)C1 (stereo not given),97.5% (inactive)
7,CCCCn1c(N)c(N2CCOCC2)c(=O)n(CC(=O)NCCc2ccccc2)c1=O,105% (inactive)
8,CCOC(=O)/C=c1\s/c(=C\c2ccc(C#N)cc2)c(=O)n1CC(=O)Nc1cccc(C)c1C,97.6% (inactive)
9,Cc1ccc(C(=O)Nc2ccn(C)n2)cc1,109% (inactive)
10,CCN(CC(=O)Nc1c(F)cccc1F)C(=O)CN1c2cccc3cccc(c23)S1(=O)=O,104% (inactive)
11,O=C(N/C(=C\c1ccc([N+](=O)[O-])cc1)C(=O)N1CCOCC1)c1cccc(Br)c1,100% (inactive)
12,O=C(COC(=O)C12CC3CC(CC(O)(C3)C1)C2)NC12CC3CC(CC(C3)C1)C2,88.4% (inactive)
13,Cc1ccccc1NC(=O)N1CCCC1C(=O)NCc1ccccc1 (stereo not given),113% (inactive)
14,O=C(NCC(=O)N1CCCCCCC1)c1ccccc1Cl,106% (inactive)
15,O=C(CSc1ccc(C(F)(F)F)cc1[N+](=O)[O-])NCCOc1ccccc1,108% (inactive)
16,CC(=O)N1CC2(C)CN(C(C)=O)CC(C)(C1)C2=O,107% (inactive)
17,CC(=O)Nc1ccc(NC(=O)C(C)n2c3ccccc3c3nc(=O)cc(C)n32)cc1 (stereo not given),109% (inactive)
18,COc1ccc(-c2cc(=O)oc3cc(OCC(=O)N[C@@H](Cc4c[nH]c5ccccc45)C(=O)O)ccc23)cc1,110% (inactive)
19,O=C(NC(=S)NC1CCS(=O)(=O)C1)c1cccc([N+](=O)[O-])c1 (stereo not given),155% (active)
20,O=C(CC1OC(=O)c2ccccc21)NC1CCCCC1 (stereo not given),109% (inactive)
21,CC1CCN(C(=S)c2cccc([N+](=O)[O-])c2)CC1,102% (inactive)
22,O=C(CSc1nnc(Nc2ccccc2F)s1)NC1CCCC1,85.1% (inactive)
23,CCCN(C(=O)CSc1nnc(N)s1)c1c(N)n(Cc2ccccc2)c(=O)[nH]c1=O,102% (inactive)
24,O=C(c1cc2ccccc2o1)N1CCN(Cc2ccccc2)CC1,94.7% (inactive)
25,COc1ccccc1C(=O)NCCC(=O)NC1=NCCS1,105% (inactive)

row,SMILES,GFP response vs DMSO
1,O=C(c1ccc2ccccc2n1)N1CCN(c2ccccc2Cl)CC1,94.9% (inactive)
2,COc1ccc(C(=O)NC2CC2)cc1OC1CCN(Cc2ccc(SC)cc2)CC1,114% (inactive)
3,CCN1/C(=C\c2ccc3ccccc3[n+]2CC)Sc2cc(C)ccc21,1560% [may fluoresce green] (active)
4,COc1ccc(-n2nnc3c(=O)n(CC(=O)N4CCC(Cc5ccccc5)CC4)cnc32)cc1,89.3% (inactive)
5,O=C(COC(=O)Cn1cnc2ccccc2c1=O)NCC12CC3CC(CC(C3)C1)C2,101% (inactive)
6,CC(C)(C)CN1C(=O)C(=O)NC[C@H]1Cc1cccc2ccccc12,101% (inactive)
7,Cc1c(NC(=O)CSCc2ccccc2)cccc1C(=O)O,106% (inactive)
8,CCCOc1ccc(C2NC(=O)NC(c3ccccc3)=C2C(C)=O)cc1OCC (stereo not given),98.7% (inactive)
9,O=S(=O)(c1ccc(Br)cc1)n1ccc2ccccc21,77.6% (inactive)
10,Cc1cccc[n+]1CC(=O)c1ccccc1,113% (inactive)
11,CN(NS(=O)(=O)c1cccs1)c1ncc(C(F)(F)F)cc1Cl,171% [may fluoresce green] (active)
12,Cc1cc(N=Nc2ccc3ccccc3c2)ccc1O,97.3% (inactive)
13,CCC(C)(C)C1CCC(=NNC(=O)c2ccc(Br)o2)CC1 (stereo not given),97.7% (inactive)
14,Cc1cccc([C@@H]2[C@@H]3C(=O)N(C)C(=O)[C@@H]3[C@@H]3C(=O)Nc4ccccc4C(=O)N23)c1,87.5% (inactive)
15,COc1ccccc1C(CNC(=O)c1ccc(C)c(S(=O)(=O)N2CCCCC2)c1)N(C)C (stereo not given),97.1% (inactive)
16,O=S(=O)(c1ccc(F)cc1)N1CCN=C1SCc1cccc(F)c1,104% (inactive)
17,Cc1cc2cc3c(N)[nH]nc3nc2cc1C,113% (inactive)
18,O=C(CN1CCOCC1)N1CCCc2c1c(=O)oc1ccc(OCc3ccccc3)cc21,99% (inactive)
19,COC(=O)C[n+]1cccc2ccccc21,175% (active)
20,COc1ccccc1N(CC(=O)NC1CCCC1)C(=O)C1(C)CC(=O)N=C2C=CC(C)=CN21 (stereo not given),104% (inactive)
21,CCCCCc1nnc(NC(=O)c2ccc(=O)n(C)n2)s1,113% (inactive)
22,COC(=O)C1=C(C)N(Cc2ccccc2)C(=NCCCOC(C)C)N[C@H]1c1ccccc1,69.2% (inactive)
23,COc1ccc(Nc2cc(Sc3ccc(OC)cc3)ncn2)cc1,86.2% (inactive)
24,Cc1c(C2=CCN(S(=O)(=O)c3ccc(Cl)cc3)CC2)c2ccccc2n1C,98.5% (inactive)
25,CC1Cc2ccccc2N1CC(=O)Nc1ccc2c(c1)OC(F)(F)O2 (stereo not given),82.8% (inactive)

row,SMILES,GFP response vs DMSO
1,CN(C)S(=O)(=O)c1cc(C(=O)Nc2ccn(C)n2)c(Cl)cc1Cl,6000% [may fluoresce green] (active)
2,Cc1nc(-c2ccc(F)cc2)c(CC(=O)Nc2cc(S(=O)(=O)N3CCCCC3)ccc2C)s1,99.9% (inactive)
3,O=C(Nc1ccc(Cl)cc1)c1cc2nc(C3CC3)cc(C(F)(F)F)n2n1,115% (inactive)
4,COc1cc(NS(=O)(=O)c2ccc(N/C=C(\C=O)c3nc4cc(Cl)ccc4o3)cc2)nc(OC)n1,103% (inactive)
5,CNc1nc(SC)nc(N(C#N)CC(=O)OC)n1,104% (inactive)
6,CC(=O)Nc1ccc(Nc2nc3c(S(=O)(=O)c4ccc(C)c(C)c4)nnn3c3ccccc23)cc1,106% (inactive)
7,CCOc1ccc(Nc2nc(Cc3nnc(SCC(=O)c4ccc(C)cc4)o3)cs2)cc1,89.8% (inactive)
8,CN(Cc1ccccc1)C(=O)C(=O)c1cn(CC(=O)N2CCCC2)c2ccccc12,154% (active)
9,CCOCCc1nn2c(=O)cc(CSCC(=O)Nc3cccc(C)c3C)nc2s1,96.3% (inactive)
10,COc1cccc(NC(=O)CN(C)C(=O)c2cc(C3CC3)nn2-c2ccccc2)c1,106% (inactive)
11,C[n+]1ccc(/C=C/c2c[nH]c3ccccc23)cc1,274% (active)
12,O=C(c1cc(COc2c(F)cccc2F)on1)N1CCSCC1,99.2% (inactive)
13,Nc1ccc(OCC(O)C[n+]2ccc(CCS(=O)(=O)[O-])cc2)cc1 (stereo not given),90% (inactive)
14,CCOc1ccc(NS(=O)(=O)c2ccc(C)c(C(N)=O)c2)cc1,94% (inactive)
15,CCOC(=O)Cn1c(=O)oc2cc(S(=O)(=O)N(C)Cc3ccco3)ccc21,96.1% (inactive)
16,CCN(CC(=O)Nc1cc(Cl)ccc1C)C(=O)Cn1c(=O)cnc2ccccc21,110% (inactive)
17,COc1ccc(C)cc1Nc1n[n+](-c2ccccc2)c(-c2cccc(Cl)c2Cl)s1,112% (inactive)
18,O=C(NC1CCN(C(=S)Nc2ccc(Cl)cc2)CC1)C1CCCCC1,97.3% (inactive)
19,CC(=O)NS(=O)(=O)c1ccc2c(c1)Cc1cc(S(=O)(=O)NC(C)=O)ccc1-2,99.9% (inactive)
20,Cc1ccc(-c2nc(CS(=O)(=O)CC(=O)NCc3ccc4c(c3)OCO4)c(C)o2)cc1,94.3% (inactive)
21,O=c1/c(=C/c2ccc(CNS(=O)(=O)c3ccccc3)o2)sc2n1CCN=2,107% (inactive)
22,COc1cc(/C=C/C(=O)O)cc(S(=O)(=O)Nc2ccccc2SC)c1OC,110% (inactive)
23,CCn1c(/C=C/c2ccc([N+](=O)[O-])o2)nc2ccccc2c1=O,210% (active)
24,CCc1ccc2[nH]c(=O)c(Cc3ccccc3)c(O)c2c1,105% (inactive)
25,O=C(O)C1CCN(C(=O)c2cc(F)cc3c2OCOC3)CC1,109% (inactive)
